Bioassay records as filed in PubChem.
TRb-SRC2 inh – qHTS for Inhibitors of the Interaction of Thyroid Hormone Receptor and Steroid Receptor Coregulator 2; TRbeta-SRC2 peptide binding, fluorescence polarization; receptor liganded with 1 µM T3; Potency, µM (doses to about 106 µM), for the others: top-dose activity change, negative = inhibition, actives largely listed as inhibitors; AID 1469, 2008; hit rate 0.065% among 280,000; Thyroid hormone receptor beta (Homo sapiens), P10828;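 also: potency is read from the fitted curve at half-maximal effect; plate controls were bound peptide for no effect and peptide without receptor for full effect; nearly all actives have a fitted effect of over 50% in size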
Target sequence (P10828 whole entry, looked up): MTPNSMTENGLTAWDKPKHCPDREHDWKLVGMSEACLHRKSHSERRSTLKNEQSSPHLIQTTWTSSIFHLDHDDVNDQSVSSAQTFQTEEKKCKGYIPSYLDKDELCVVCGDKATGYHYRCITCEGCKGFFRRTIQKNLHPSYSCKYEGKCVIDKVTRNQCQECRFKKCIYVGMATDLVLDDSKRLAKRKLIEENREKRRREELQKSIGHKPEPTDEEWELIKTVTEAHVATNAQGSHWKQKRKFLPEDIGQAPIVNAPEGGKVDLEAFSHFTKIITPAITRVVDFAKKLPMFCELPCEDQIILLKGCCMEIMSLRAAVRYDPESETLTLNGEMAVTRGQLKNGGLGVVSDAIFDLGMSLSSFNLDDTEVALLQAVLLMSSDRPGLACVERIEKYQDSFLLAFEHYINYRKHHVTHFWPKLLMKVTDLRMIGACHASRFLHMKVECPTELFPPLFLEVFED
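Each compound concentration gave % activity, normalized to unbound and bound Texas Red SRC2 controls, from polarization read after 5 hr ambient incubation with T3-loaded human TRb LBD.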
Tau ThT inhib – qHTS for Inhibitors of Tau Fibril Formation, Thioflavin T Binding. hit rate 2.1% among 270,000. Potency, µM (titrated, usually from 57.4 µM), inactives show at the highest dose activity, negative = inhibition, actives largely listed as inhibitors. recombinant tau K18 P301L, heparin-induced fibrillization, ThT fluorescence. AID 1460, 2008; also: potency is read from the fitted curve at half-maximal effect; nearly all actives have a fitted effect of over 55% in size
Target sequence (P10636 561-689 P618L limits assumed): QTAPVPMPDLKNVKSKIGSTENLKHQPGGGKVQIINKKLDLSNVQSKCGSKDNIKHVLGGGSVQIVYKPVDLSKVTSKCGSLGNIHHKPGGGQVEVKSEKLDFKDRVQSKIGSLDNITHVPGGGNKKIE
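Tau K18 P301L fragment (15 uM unlabeled plus 0.24 uM Alexa 594-labeled) in 100 mM sodium acetate pH 7 with compound, fibrillization induced by 20 uM heparin for 6 hr at 37 C. Thioflavin T (30 uM) added, fluorescence read after 1 hr (ex 450, em 510 nm).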
Tau fluor cs – Counterscreen qHTS for Inhibitors of Tau Fibril Formation, Fluorescence Polarization. hit rate 0.93% among 280,000. tau K18 P301L (four-repeat tau fragment) Alexa594 fluorescence, heparin fibrillization. Potency, µM (top dose mostly 57.7 µM), for inactives: at the highest dose activity change, negative = decrease; also: potency is read from the fitted curve at half-maximal effect; nearly all actives have a fitted effect of over 55% in size
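Human K18 P301L tau (15 uM unlabeled plus 0.24 uM Alexa 594-labeled, final) in 100 mM sodium acetate pH 7 was mixed with compound and 20 uM heparin and incubated 6 hr at 37 C.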
Tau fibril FP – qHTS for Inhibitors of Tau Fibril Formation, Fluorescence Polarization; Microtubule-associated protein tau (Homo sapiens), P10636; K18 P301L tau heparin fibrillization, Alexa594 FP, 6 h; Potency, µM (highest dose often 57.7 µM), without a hit: at the highest dose activity, negative = inhibition, most hits filed as inhibitors; hit rate 0.39% among 280,000; also: potency is read from the fitted curve at half-maximal effect; nearly all actives have a fitted effect of over 55% in size
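Human K18 P301L fragment (15 uM unlabeled plus 0.24 uM Alexa 594-labeled) in 100 mM sodium acetate pH 7 with compound, aggregation induced by 20 uM heparin for 6 hr at 37 C. ThT (30 uM) added for 1 hr, then Alexa 594 FP read.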
TexasRed fluor – Total Fluorescence Counterscreen for Inhibitors of the Interaction of Thyroid Hormone Receptor and Steroid Receptor Coregulator 2; TRb/SRC2 Texas Red total fluorescence interference; Potency, µM (doses to about 106 µM), inactives show at the top dose fluorescence change, negative = quenching; hit rate 0.29% among 280,000; active = well fitted curve in either direction with a large enough effect; inconclusive = small, poorly fitted or top-dose-only effect; also: potency is read from the fitted curve at half-maximal effect
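Flags fluorescent or light-absorbing compounds by total fluorescence, S + 2P, at 555 nm excitation and 632 nm emission. Mixture: 20 nM Texas Red SRC2 peptide, 0.6 uM human TRb LBD, 1 uM T3, 5% DMSO; compound exposure 5 h at ambient temperature.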
PNC assembly inh – High Content Assay for Compounds that inhibit the Assembly of the Perinucleolar Compartment. PC3M PTB-GFP, PNC prevalence imaging, 16 h; hits give low values. hit rate 3.1% among 140,000. activity change (PNC), negative = inhibition, % at 10 µM;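 active = readout at or below -70, meaning at least 70% loss of cells showing the perinucleolar compartment, a nuclear body marking cancer cells; inconclusive = readout between -30 and a set limit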;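 also: plate controls were DMSO wells for no effect and camptothecin positive control wells for full effect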
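Compounds are pinned in duplicate onto adhered PC3M cells stably expressing GFP-tagged PTB and incubated 16 h at 37 C. Cells are then fixed, nuclei stained with Hoechst, and PNC-positive cells counted.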
* hit, by the source's call; ? = inconclusive; . = no result shown; [ ] = remark or other dose. Compounds with a hit are over-represented: about 4.6% of the library has one in this group of screens. Unless noted, calls follow the shape of the dose curve; as a rule, active = well fitted curve in the direction sought with a large enough effect; inconclusive = small, poorly fitted or top-dose-only effect, or another doubt; inactive = no such curve, though single readings can be large; an effect the other way counts as inactive or inconclusive. Unless noted, % is scaled to controls: 0 for no effect and ±100 for the full control effect.

SMILES	TRb-SRC2 inh	Tau ThT inhib	Tau fluor cs	Tau fibril FP	TexasRed fluor	PNC assembly inh
CC1(C)CC2(CC(c3ccccc3F)c3ccc(O)c(O)c3O2)NC(=S)N1 (stereo not given)	-1%	22µM*	?	?	-4%	.
Clc1ccc(C[n+]2csc3ccccc32)cc1	-9%	22µM*	-12%	?	-1%	21
O=C1/C(=C/c2ccccc2)CCCc2ccccc21	-1%	?	-17%	-7%	1%	23
CN1CCN(c2ccc(-c3ccc4ccccc4n3)cc2)CC1	-4%	?	-20%	6%	-6%	.
CCOc1ccc(NC(=O)c2oc3ccccc3c2NC(=O)c2cc(C)cc(C)c2)cc1	1%	3%	?	-15%	0%	.
C[C@@]12C=Cc3occc3C1CC[C@@]13C[C@@H](CCC12)[C@@](O)(CO)C3 (stereo not given in full)	18%	11µM*	?	10µM*	?	.
S=C(NCc1ccncc1)Nc1ccc(Cl)cc1Cl	3%	1%	-3%	-10%	-2%	.
CCOC(=O)c1c(C)[nH]c(-c2csc(N)n2)c1C	5%	25µM*	?	?	4%	.
Nc1c(N=Nc2cccc(Cl)c2)c(=O)[nH]n1-c1ccccc1	-3%	?	?	10%	1%	99
Cc1c(NC(=O)C(C)OC(=O)c2cc(Cl)nc(Cl)c2)c(=O)n(-c2ccccc2)n1C (stereo not given)	-2%	5%	2%	2%	-4%	-10
Cc1ccccc1OCc1nc(-c2ccc(NC(=O)c3cccs3)cc2)no1	5%	-7%	?	?	0%	29
COc1ccc(-c2[nH]c(-c3ccccc3)nc2SCC(=O)Nc2ccc3c(c2)OCCO3)cc1	-2%	?	8.9µM*[quencher]	?	-2%	.
O=[N+]([O-])c1ccc(-c2ccc(/C=N/c3c(-c4ccco4)nc4ccccn34)o2)c(Cl)c1	-4%	2µM*	-28%	-6%	1%	20
O=C(O)CCCC(=O)Nc1ccc(Br)cc1	-4%	-3%	-3%	1%	-2%	-100*
O=C(NCC(c1ccco1)S(=O)(=O)c1ccc(Cl)cc1)c1ccc(C(F)(F)F)cc1 (stereo not given)	6%	-6%	-20%	-11%	0%	.
COc1ccc(-c2cc(C(C)=O)c(C)n2CCC(=O)NCc2ccc(C)cc2)cc1	0%	?	-13%	5%	-5%	.
O=C(CN1CC(=O)Oc2ccccc21)OCC(=O)c1ccc(F)cc1	-6%	-16%	-16%	-11%	-1%	.
CC1C(=O)CC(c2ccccc2)NC1c1ccccc1 (stereo not given)	-4%	-8%	-4%	0%	0%	18
COc1cccc(Oc2cn[nH]c2-c2ccc(OC)cc2O)c1	1%	-11%	14µM*[quencher]	-11%	0%	-17
CC[C@H]1C(c2cccc(C)c2)=NN(c2ccccc2)[C@@H]1CO	10%	?	32µM*[quencher]	?	0%	.
COc1cc(-c2nc3sccn3c2Nc2c(C)cccc2C)ccc1O	-5%	16µM*	?	22µM*	0.004µM*[quencher]	.
Cc1ccnc2nc(C(=O)NCCc3ccc(F)cc3)nn12	-3%	0%	3%	-5%	-7%	-9
CCN=c1scc(-c2ccccc2)n1/N=C/c1ccccn1	-1%	?	-23%	?	3%	-125*
COc1ccc2[nH]c3c(N4CCC(O)(c5cccc(C(F)(F)F)c5)CC4)ncnc3c2c1	3%	?	16µM*[quencher]	13%	-4%	-5
CN1CCN(C(CNS(=O)(=O)c2ccc(F)cc2)c2cccnc2)CC1 (stereo not given)	-4%	2%	9%	7%	-4%	-100*
SMILES	TRb-SRC2 inh	Tau ThT inhib	Tau fluor cs	Tau fibril FP	TexasRed fluor	PNC assembly inh
CC1=C(C#N)C(c2cccnc2)C2=C(CCCC2=O)N1 (stereo not given)	-6%	-5%	-2%	1%	-1%	51
Cc1cc(C(=O)COC(=O)c2cc(O)c3ccccc3c2O)c(C)n1CC1CCCO1 (stereo not given)	-1%	14µM*	?	?	-5%	.
CCOC(=O)c1c(NC(C)=O)c2c3c(sc2n1Cc1nc(-c2cccc(Cl)c2)oc1C)CCCC3	-1%	-11%	-17%	0%	-23%	.
O=S1(=O)C[C@@H](O)[C@@H](Nc2ccccc2)C1	-7%	1%	-4%	-12%	-2%	.
Clc1ccc2c(c1)-n1cc(-c3ccccc3)nc1CO2	-10%	?	-21%	-15%	11µM*[quencher]	.
Cc1ccc2c(c1)c(N=Nc1cccc(C(=O)O)c1)c(O)n2C	0%	14µM*	-7%	2%	-14%	.
COC(=O)c1cc(CNC(=O)c2cccc(Cl)c2Cl)ccc1OC	0%	-8%	-5%	-5%	-2%	-3
C=CCN(CC=C)C(=O)C1CCC(C(=O)N(CC=C)CC=C)CC1 (stereo not given)	-9%	-1%	-9%	0%	-3%	-88*
COC(=O)Nc1ccc(S(=O)(=O)Nc2ccc(C)cc2)cc1	-5%	-8%	-12%	-1%	-3%	2
COc1ccc(OCC(=O)NNc2c3ccccc3nc3ccccc23)cc1	-2%	6.3µM*	16µM*[quencher]	?	-8%	7
C=CCNc1nnc(SC2CC(=O)N(c3ccc(OCCC)cc3)C2=O)s1 (stereo not given)	-4%	?	-8%	-4%	1%	38
CC(=O)NN1C(=O)/C(=C\c2ccccc2)SC1=S	-1%	-9%	-12%	-8%	-2%	60
O=C1c2cccc3c(O)ccc(c23)C(=O)N1Cc1ccccc1	-3%	?	?	9%	2%	-90*
Cn1ncc2c(Nc3cccc(C(=O)O)c3)ncnc21	2%	-6%	-4%	-2%	0%	67
O=C(/C=C/c1ccco1)NC(=S)Nc1ccccc1N1CCCC1	6%	4%	5%	3%	2%	.
CN(Cc1cccs1)C(=O)CSc1nc2ccccc2[nH]1	7%	-4%	-6%	-7%	1%	.
Clc1ccc(N/N=C/c2cccnc2)cc1	-1%	?	16µM*[quencher]	12%	-2%	?
COc1cccc(-c2nnn(CC(=O)NC3CCCC3)n2)c1OC	-3%	0%	7%	-3%	-8%	-11
O=C(/C=C/c1ccc(O)c(O)c1)OCCc1ccccc1	5%	?	11µM*[quencher]	?	-21%	.
